# In PubChem BioAssay:
# Active and inactive are the calls of the source.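 Rule for the calls, unless noted: active = fluorescence slope after compound addition differing from the mean of all screened samples at 99.7% confidence, in either direction; inactive = the rest.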
# Experiments:
# [1] = inhibitors of TNFa-induced NFkB p65 translocation, primary screen, imaging, HUVEC, MLSMR starter and 10KST1 sets (AID 438;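 active = inhibition above 20% together with a positive visual image hit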;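 note: compound added about 3h40 before a 20 min TNFalpha stimulation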;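 for inhibition: signal is the nuclear over cytoplasmic p65 intensity ratio per well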); conditions: HUVEC TNFa-induced p65 nuclear translocation; cell count: measured here: nuclei count (cytotoxicity indicator), at 2.08 µM; inhibition: at 2 µM, stronger effect = higher value, 0% TNFa-plus-vehicle, 100% no-TNFa wells
# [2] = reduction of polyQ htt aggregates in cells – imaging, exon1htt(103Q)mCFP cells, high-content imaging, primary screen (AID 483;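 active = visual image review flags a hit and inhibition of aggregation exceeds 20%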;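 note: compound exposure lasted 3 days before fixation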;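 for nuclei count: percent of the per-plate median nuclei count of sample wells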); conditions: exon1htt(103Q)mCFP cell line, aggregate imaging, at 2 µM; inhibition of aggregation: stronger effect = higher value; nuclei count: measured here: cell count, toxicity
# [3] = endothelial E-selectin expression blockers – imaging, HUVEC, immunofluorescence, MLSMR starter and 10KST1 sets, primary screen (AID 487;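 active = visually confirmed hit in the image check and inhibition above 20%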;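 for inhibition: signal is fraction of cell area covered by stained E-selectin grains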;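 for nuclei count: 100% = median nuclei count of all wells on the same plate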); conditions: HUVEC TNFalpha-induced E-selectin immunofluorescence imaging, at 2 µM; inhibition: stronger effect = higher value; nuclei count: measured here: cell number, toxicity
# [4] = target: Voltage-gated potassium channel subunit beta-2 (Rattus norvegicus) (UniProt P62483); test: inhibitors of rat Kvbeta2 reductase activity – biochemical, NADPH fluorescence, primary screen (AID 622;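 active = fluorescence slope higher than the sample average by over 3 SD, cut at about -0.22 in these data, passing the limit was not always enough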;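 note: slope of raw intensity against log time taken from 70 to 1610 s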); conditions: recombinant KvBeta, 4-cyanobenzaldehyde reduction, at 10 µM, stronger effect = higher value
# Sequence of Voltage-gated potassium channel subunit beta-2 (Rattus norvegicus) (P62483 whole entry, looked up): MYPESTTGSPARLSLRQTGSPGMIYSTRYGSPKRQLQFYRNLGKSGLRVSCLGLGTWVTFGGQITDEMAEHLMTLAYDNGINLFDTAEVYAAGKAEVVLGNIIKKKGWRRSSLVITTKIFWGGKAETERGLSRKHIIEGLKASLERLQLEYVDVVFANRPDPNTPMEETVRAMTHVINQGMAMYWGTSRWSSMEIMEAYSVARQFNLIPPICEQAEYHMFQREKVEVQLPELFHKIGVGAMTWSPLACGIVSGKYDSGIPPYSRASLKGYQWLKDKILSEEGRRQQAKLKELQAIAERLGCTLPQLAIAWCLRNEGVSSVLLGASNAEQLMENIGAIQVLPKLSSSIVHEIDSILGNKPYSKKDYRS
# [5] = target: Voltage-gated potassium channel subunit beta-2 (Rattus norvegicus) (UniProt P62483); test: enhancers of rat Kvbeta2 NADPH turnover – biochemical, NADPH fluorescence, primary screen (AID 623;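 active = NADPH fluorescence slope more negative than the mean of all samples by about 3 SD, 99.7% confidence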;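 note: fluorescence intensity change per second fitted from 20 to 320 s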); conditions: Recombinant KvBeta, NADPH fluorescence decrease slope, 10 min; at 10 µM; stronger effect = lower value
# [6] = target: Alpha-2C adrenergic receptor (Homo sapiens) (UniProt P18825); test: compounds altering alpha2C-coupled GIRK flux – cell-based, HEK293 alpha2C/GIRK1/2, thallium flux, primary screen (AID 624); conditions: thallium flux BTC fluorescence, at 10 µM, actives lie on both sides;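 note: slope of fluorescence ratio to pre-addition baseline per second over 15 to 24 s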
# Sequence of Alpha-2C adrenergic receptor (Homo sapiens) (P18825 whole entry, looked up): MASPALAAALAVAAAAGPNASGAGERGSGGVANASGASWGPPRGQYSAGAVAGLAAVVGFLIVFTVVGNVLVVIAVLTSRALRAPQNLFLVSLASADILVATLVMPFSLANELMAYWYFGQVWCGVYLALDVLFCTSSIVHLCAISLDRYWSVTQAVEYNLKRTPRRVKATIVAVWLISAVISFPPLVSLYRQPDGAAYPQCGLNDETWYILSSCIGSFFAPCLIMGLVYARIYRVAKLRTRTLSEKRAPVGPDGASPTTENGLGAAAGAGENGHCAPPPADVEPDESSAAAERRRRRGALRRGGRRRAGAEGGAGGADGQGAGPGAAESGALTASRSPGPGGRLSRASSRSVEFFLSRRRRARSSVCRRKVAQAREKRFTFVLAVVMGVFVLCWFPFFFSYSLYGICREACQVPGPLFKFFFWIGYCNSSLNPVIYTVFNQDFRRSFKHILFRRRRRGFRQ
# [7] = blockers of RIG-like receptor reporter activation – cell-based, Sendai virus stimulus, luciferase, 10K MLSCN set, TLR/RLR signaling modifier project, primary screen (AID 602276;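 active = inhibition at or above 50% at 10 µM; inactive = inhibition below 50%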;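 note: firefly luciferase from ISG56 promoter only with Renilla not read in this screen; 0% = Sendai virus plus DMSO and 100% = medium plus DMSO without virus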); conditions: HEK293 RL24 IRF3 luciferase reporter, at 10 µM, stronger effect = higher value
# [8] = TLR3 IRF3 reporter activation blockers – cell-based, poly I:C stimulus, luciferase, 10K MLSCN set, primary screen (AID 602277;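 active = inhibition of the reporter signal at or above 50%; inactive = inhibition below 50%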); conditions: HEK293-TLR3 RL24 IRF3 luciferase reporter, at 10 µM, stronger effect = higher value
Compound,cell count [1],inhibition [1],inhibition of aggregation [2],nuclei count [2] [%],inhibition [3],nuclei count [3] [%],fluorescence slope [4],NADPH fluorescence slope [5],slope [6],inhibition [7],inhibition [8]
O=C1C(Cl)=C(N2CCCCC2)C(=O)N1c1ccccc1Cl,450,4.4% (inactive),-0.8% (inactive),105,-57.1% (inactive),126,-0.465 (inactive),-0.000114 (inactive),0.00518 (inactive),16.8% (inactive),24.8% (inactive)
COc1cccc(N2CCN(Cc3cccnc3)CC2)c1,621,-1% (inactive),-21.4% (inactive),96.6,15.6% (inactive),87.2,-0.364 (inactive),-6e-05 (inactive),0.00629 (inactive),6.56% (inactive),11.4% (inactive)
CCCCn1nc(C(=O)N2CCc3ccccc32)c2ccccc2c1=O,423,-9% (inactive),-20.9% (inactive),112,36.5% (inactive),41.8,-0.473 (inactive),2e-05 (inactive),0.0045 (inactive),-1.51% (inactive),20.2% (inactive)
Cc1cccc2c1nc(-c1ccccc1)n1cnnc21,345,-10.7% (inactive),-2.7% (inactive),73,-58% (inactive),114,-0.452 (inactive),-2.6e-08 (inactive),0.00423 (inactive),-15.9% (inactive),-12.4% (inactive)
COc1ccc(C(=O)CN2C3=NCCCN3c3ccccc32)cc1OC,335,-3.1% (inactive),-14.2% (inactive),76.5,22.7% (inactive),93.6,-0.475 (inactive),-4.1e-05 (inactive),0.00312 (inactive),10.4% (inactive),28.8% (inactive)
CCOC(=O)Cc1csc(NC(=O)CN(C)S(=O)(=O)c2ccc3c(c2)CCC(=O)N3)n1,585,12.6% (inactive),-126% (inactive),29.2,40.4% (inactive),111,-0.521 (inactive),-3.1e-05 (inactive),0.00704 (inactive),25.7% (inactive),21.7% (inactive)
Cc1ccc2c(CNCc3ccco3)cc(=O)oc2c1,712,7.3% (inactive),21.5% (inactive),87.6,-10.2% (inactive),96.6,-0.519 (inactive),-1.9e-05 (inactive),0.00495 (inactive),-18.6% (inactive),-70.4% (inactive)
COc1cc(C(=O)N2CCC(NC(=O)C(Cc3ccc(C)cc3)NC(C)=O)CC2)cc(OC)c1OC (configuration not stated),666,-6.1% (inactive),22.1% (inactive),56.4,5.2% (inactive),127,-0.478 (inactive),-4.4e-05 (inactive),0.00562 (inactive),1.73% (inactive),24.4% (inactive)
CCOC(=O)c1sc2cccc(F)c2c1N,546,-17.8% (inactive),24.4% (inactive),102,4.5% (inactive),110,-0.319 (inactive),-7.4e-05 (inactive),0.00522 (inactive),-3.55% (inactive),-14.4% (inactive)
COCCOC(=O)C1=C(C)NC(=O)CC1c1cc2c(cc1Br)OCO2 (configuration not stated),424,4.1% (inactive),16.1% (inactive),104,-12.8% (inactive),95.1,-0.395 (inactive),-2.8e-05 (inactive),0.0043 (inactive),17.3% (inactive),16.1% (inactive)
CCOC(=O)N1CCN(c2c(NCCN(C)Cc3ccccc3)c(=O)c2=O)CC1,578,-2% (inactive),9.3% (inactive),105,-62.3% (inactive),124,-0.492 (inactive),-1.8e-05 (inactive),0.00728 (inactive),1.64% (inactive),6.95% (inactive)
O=C(Nc1ccccc1-c1ccccc1)NC1CCN(CC(=O)N2CCOCC2)CC1,537,-39.8% (inactive),-5% (inactive),113,-63.8% (inactive),109,-0.433 (inactive),-7.3e-05 (inactive),0.00795 (inactive),9.32% (inactive),27.5% (inactive)
O=C(Nc1ccc2snnc2c1)N1CCSCC1,407,-3% (inactive),1.8% (inactive),97.6,12.4% (inactive),106,-0.371 (inactive),-1.5e-05 (inactive),0.00608 (inactive),-5.1% (inactive),3.28% (inactive)
O=C(CSc1nc2ccccc2o1)Nc1ccccc1,728,11.1% (inactive),0.9% (inactive),100,-10.4% (inactive),106,-0.285 (inactive),-8e-06 (inactive),0.00667 (inactive),-21.3% (inactive),-87.6% (inactive)
Cc1ccc2c(Cl)cc(Cl)c(OCc3c(C)noc3C)c2n1,731,-1.2% (inactive),-13.6% (inactive),97.3,-164% (inactive),142,-0.604 (inactive),2.6e-05 (inactive),0.00543 (inactive),-17% (inactive),-0.677% (inactive)
Cc1ccc(S(=O)(=O)Nc2nc3ccccc3nc2NCc2ccco2)cc1,686,7.1% (inactive),-2% (inactive),103,-39.6% (inactive),110,-0.376 (inactive),6.7e-06 (inactive),0.00699 (inactive),-21.6% (inactive),-121% (inactive)
Cc1nn(-c2ccc(F)cc2)c2sc(C(=O)N3CCCCCC3)cc12,465,2% (inactive),1.2% (inactive),83.1,-38.9% (inactive),113,-0.199 (inactive),-3.1e-05 (inactive),0.00645 (inactive),-4.92% (inactive),-14.2% (inactive)
CS(=O)(=O)N1CCc2cc(S(=O)(=O)Nc3ccc4oc5c(c4c3)CCCC5)ccc21,484,7.3% (inactive),-8.4% (inactive),104,-40% (inactive),121,-0.531 (inactive),1.3e-05 (inactive),0.00786 (inactive),11.9% (inactive),3.23% (inactive)
O=C(Nc1ccc(-c2noc(-c3cccs3)n2)cc1)c1cccnc1,595,8.2% (inactive),28% (inactive),115,-49.2% (inactive),95.8,-0.474 (inactive),2.2e-05 (inactive),0.00649 (inactive),-67.5% (inactive),-122% (inactive)
Cc1cccc(-c2cc3nc4c(c(N5CCC6(CC5)OCCO6)n3n2)CCCC4)c1,627,-5.5% (inactive),19.8% (inactive),116,-139% (inactive),156,-0.419 (inactive),4.7e-05 (inactive),0.00699 (inactive),-1.5% (inactive),-27.3% (inactive)
CC1=C(C(=O)OC2CCCCC2)C(c2cccnc2)n2ncnc2N1 (configuration not stated),271,-9.3% (inactive),10.8% (inactive),77.6,21.9% (inactive),34.7,-0.327 (inactive),-6.6e-06 (inactive),0.00388 (inactive),7.24% (inactive),26.4% (inactive)
CCOC(=O)C1CCN(c2c(N3CCCC(C(=O)OCC)C3)c(=O)c2=O)CC1 (configuration not stated),838,3.2% (inactive),-6.4% (inactive),101,-138% (inactive),115,-0.616 (inactive),9.3e-06 (inactive),0.0058 (inactive),-1.39% (inactive),19.7% (inactive)
COc1cccc(NC(=O)c2nc3nc(C)cc(C(F)F)n3n2)c1,641,-2.9% (inactive),1.9% (inactive),68.8,-34.9% (inactive),96.6,-0.567 (inactive),-5.2e-05 (inactive),0.00736 (inactive),3.8% (inactive),4.85% (inactive)
Cc1nc(N)c(C#N)c(-c2cccnc2)c1C,494,-14.5% (inactive),30.9% (inactive),85,-16.2% (inactive),88.9,-0.411 (inactive),1.8e-05 (inactive),0.00561 (inactive),4.72% (inactive),-5.6% (inactive)
COc1ccc(C2=NO[C@@H]3C(=O)N(c4cccc(C)c4C)C(=O)[C@H]23)cc1OC,599,-12.3% (inactive),10% (inactive),91.7,-41.7% (inactive),105,-0.588 (inactive),-4.9e-05 (inactive),0.00915 (inactive),-20.9% (inactive),-5.53% (inactive)
CC(C)C(OC(=O)c1ccco1)C(=O)NCc1ccccc1 (configuration not stated),489,5% (inactive),-10.8% (inactive),108,-122% (inactive),126,-0.443 (inactive),2.2e-05 (inactive),0.00599 (inactive),11.3% (inactive),10.5% (inactive)
CCOc1cccc(C(=O)N(Cc2ccco2)C2CCS(=O)(=O)C2)c1 (configuration not stated),609,9.6% (inactive),2.4% (inactive),107,-9.8% (inactive),110,-0.342 (inactive),-6.1e-05 (inactive),0.00467 (inactive),11.5% (inactive),13.7% (inactive)
